Reference: PubChem BioAssay AID2588 (National Center for Advancing Translational Sciences (NCATS), 2010)
Results filed as inconclusive are left out. The source made the active and inactive calls. The call rests on the fitted dose curve; in most records, active means well fitted inhibition curve with a large enough effect; inconclusive means small, poorly fitted or top-dose-only effect, or effect the other way; inactive means flat fitted curve, though single readings scatter.

Molecular target: Lysosomal acid glucosylceramidase (Homo sapiens) (UniProt P04062)
Assay: qHTS Assay for Inhibitors and Activators of N370S glucocerebrosidase as a Potential Chaperone Treatment of Gaucher Disease: Activity in Non-Mutant Spleen Homogenate Using a Red Fluorescent Substrate
Settings: red fluorogenic substrate GCase activity; series mostly up to 50.2 µM; activity change, negative = inhibition: at the top concentration
From the text: NIH Chemical Genomics Center [NCGC]
NIH Molecular Libraries Probe Production Centers Network [MLPCN]
Assay Submitter (PI): Wei Zheng
Glucocerebrosidase (GC) catalyzes the hydrolysis of beta-glucocerebroside to glucose and ceramide in lysosomes. Mutations in the glucocerebrosidase gene result in Gaucher disease, an autosomal recessive lysosomal storage disorder. Many of the mutations encountered in patients with Gaucher disease are missense alterations that may cause misfolding, decreased stability and/or mistrafficking of this lysosomal protein. […] These inhibitors include iminosugar analogs and three non-iminosugar inhibitors identified from a previous HTS of 62,000 compounds with the wild type recombinant enzyme. However, the enhancement of enzyme activity by the chaperone action of an enzyme inhibitor must be balanced against the direct inhibition of the enzyme. An enzyme activator could also function as a chaperone by binding to the enzyme and helping to correct its misfolding and mistrafficking. While activators for GC have not yet been identified, they may have better therapeutic potential than inhibitors. Therefore the discovery and development of chemical activators may provide a new strategy for the chaperone therapy.
We have optimized a new assay using N370S mutant GC derived from the spleen of a Gaucher patient. […] In addition, the MLPCN compound library has expanded, which increases the chance of finding new and better probes.
This confirmation assay tests for compound activity in spleen homogenate containing wildtype enzyme using an alternate resorufin-based substrate.
NCGC Assay Protocol Summary:
This is a fluorogenic enzyme assay with resorufin-beta-D-glucopyranoside as the substrate and wildtype glucocerebrosidase from human spleen homogenate as the enzyme preparation. Upon the hydrolysis of this fluorogenic substrate, the resulting product, […] which can be detected by a standard fluorescence plate reader. Data were normalized to the controls for basal activity (without enzyme) and 100% activity (with enzyme). The AC50 values were determined from concentration-response data modeled with the standard Hill equation.
Assay buffer: 50 mM citric acid (titrated with potassium phosphate to pH 5.0), 100 mM potassium chloride, 10 mM sodium chloride, 1 mM magnesium chloride, 0.01% Tween-20.
1536-well assay protocol:
(1) Add 2 ul/well of spleen homogenate (27 ug final)
(2) Add 23 nL compounds in DMSO solution. The final titration was 0.5 nM to 58 uM.
(3) Add 2 ul of substrate (1 mM final)
(4) Incubate at 37C for 40 min.
(5) Add 2 ul stop solution (1M NaOH and 1M Glycine mixture, pH 10)
(6) Detect the assay plate in a ViewLux plate reader (PerkinElmer) with Ex=365 nm and Em=440nm.
Keywords: Glucocerebrosidase, beta-glucosidase, Gaucher Disease, pharmacological chaperone, chaperone therapy, high throughput screening, glucocerebrosidase inhibitor, MLSMR, MLSCN, NIH Roadmap, qHTS and NCGC

Sequence of Lysosomal acid glucosylceramidase (Homo sapiens) (P04062 whole entry, looked up): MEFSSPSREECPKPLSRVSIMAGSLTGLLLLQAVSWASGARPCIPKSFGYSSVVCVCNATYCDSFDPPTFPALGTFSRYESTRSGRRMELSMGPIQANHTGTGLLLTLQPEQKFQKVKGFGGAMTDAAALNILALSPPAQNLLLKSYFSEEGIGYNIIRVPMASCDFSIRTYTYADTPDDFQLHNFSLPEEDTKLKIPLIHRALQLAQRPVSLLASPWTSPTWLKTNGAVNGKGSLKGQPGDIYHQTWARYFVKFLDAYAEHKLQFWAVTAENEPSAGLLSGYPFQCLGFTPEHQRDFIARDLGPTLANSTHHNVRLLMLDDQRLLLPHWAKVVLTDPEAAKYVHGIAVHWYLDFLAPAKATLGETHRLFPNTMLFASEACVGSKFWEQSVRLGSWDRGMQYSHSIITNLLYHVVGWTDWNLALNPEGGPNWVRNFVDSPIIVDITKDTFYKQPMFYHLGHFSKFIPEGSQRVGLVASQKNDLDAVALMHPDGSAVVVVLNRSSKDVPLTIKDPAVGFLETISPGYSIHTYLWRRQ

**Q.** With `O=S(=O)(c1cccc(C(F)(F)F)c1)N1CCN(c2nc(-c3cccs3)nc3ccccc23)CC1` as the molecule, how does the Potency read?
**A.** 0.794 µM (active)

**Q.** How did the Potency turn out when `S=C(NCCCc1cnc[nH]1)NCCCN(Cc1ccc(Cl)c(Cl)c1)c1ccc(Br)cn1` was run?
**A.** 1 µM (active)

**Q.** For `CN(c1ccc(C(=O)Nc2nccs2)cc1)S(=O)(=O)c1ccccc1`, which Potency is on record?
**A.** 35.5 µM (active)

**Q.** `COc1cccc(NC(=O)CSc2nc3ccccc3c(=O)n2Cc2cccs2)c1` was tested. Which “activity change, negative = inhibition” value did it give?
**A.** -11.8% (inactive)

**Q.** `O=S(=O)(c1ccc(F)cc1)N1CCN(c2nc(-c3cccc(Br)c3)nc3ccccc23)CC1` was tested. Which “activity change, negative = inhibition” value did it give?
**A.** -2.28% (inactive)

**Q.** `CCOc1ccccc1NC(=O)CN(c1ccc(C)cc1)S(=O)(=O)c1c(C)noc1C` was tested. Which “activity change, negative = inhibition” value did it give?
**A.** -9.17% (inactive)

**Q.** How did the “activity change, negative = inhibition” value turn out when `O=c1cc(N2CCCCC2)c(-c2ccccc2)nn1Cc1c(Cl)cccc1Cl` was run?
**A.** 7.27% (inactive)

**Q.** `CCCC1CCC(C(=O)Nc2ccc3nc(N4CCOCC4)cc(C)c3c2)CC1` (stereo not given) was tested. Which Potency did it give?
**A.** 0.447 µM (active)

**Q.** Which “activity change, negative = inhibition” value does the source give for `N#Cc1ccccc1Sc1ccccc1C(=O)OCC(=O)NC12CC3CC(CC(C3)C1)C2` here?
**A.** -4.18% (inactive)

**Q.** With `COc1ccc(Nc2nc(-c3cccs3)nc3ccccc23)cc1` as the molecule, how does the Potency read?
**A.** 1.41 µM (active)

**Q.** Which Potency does the source give for `O=[N+]([O-])c1ccc(S(=O)(=O)N2CCN(c3nc(-c4cccs4)nc4ccccc34)CC2)cc1` here?
**A.** 1.12 µM (active)

**Q.** `Cc1cccc(Nc2nc(NCCO)nc(N3CCCC3)n2)c1` was tested. Which “activity change, negative = inhibition” value did it give?
**A.** -18.3% (inactive)

**Q.** For `Cc1ccc(Cl)cc1NC(=O)c1ccccc1OCC(=O)Nc1ccc(Cl)cc1`, which “activity change, negative = inhibition” value is on record?
**A.** 27.3% (inactive)

**Q.** With `COc1cccc(CN(C)c2nc(-c3cccs3)nc3ccccc23)c1` as the molecule, how does the Potency read?
**A.** 2 µM (active)

**Q.** Which Potency does the source give for `O=S(=O)(c1ccccc1Br)N1CCN(c2nc(-c3cccs3)nc3ccccc23)CC1` here?
**A.** 0.562 µM (active)

**Q.** With `N=c1c2c(-c3ccccc3)c(-c3ccccc3)n(Cc3ccco3)c2ncn1CCCn1ccnc1` as the molecule, how does the Potency read?
**A.** 12.6 µM (active)

**Q.** Which “activity change, negative = inhibition” value does the source give for `O=C(Nc1cnn(Cc2ccc(F)cc2)c1)c1cnn2c(C(F)F)cc(-c3ccccc3)nc12` here?
**A.** 23.4% (inactive)

**Q.** How did the Potency turn out when `O=S(=O)(c1cccc(Br)c1)N1CCN(c2nc(-c3cccs3)nc3ccccc23)CC1` was run?
**A.** 1.41 µM (active)

**Q.** For `Cc1cc(C)n2ncc(C(=O)Nc3cccc(O)c3)c2n1`, which “activity change, negative = inhibition” value is on record?
**A.** 27.8% (inactive)

**Q.** How did the Potency turn out when `O=S(=O)(c1ccccc1F)N1CCN(c2nc(-c3cccs3)nc3ccccc23)CC1` was run?
**A.** 0.501 µM (active)

**Q.** `O=S(=O)(c1ccc(OC(F)(F)F)cc1)N1CCN(c2nc(-c3cccs3)nc3ccccc23)CC1` was tested. Which Potency did it give?
**A.** 3.98 µM (active)

**Q.** Which Potency does the source give for `N#Cc1ccccc1S(=O)(=O)N1CCN(c2nc(-c3cccs3)nc3ccccc23)CC1` here?
**A.** 1.12 µM (active)

**Q.** How did the “activity change, negative = inhibition” value turn out when `O=S(=O)(c1ccc(Cl)cc1)N1CCN(c2nc(-c3cccc(Br)c3)nc3ccccc23)CC1` was run?
**A.** -11% (inactive)

**Q.** Which “activity change, negative = inhibition” value does the source give for `O=S(=O)(c1ccc(F)cc1)N1CCN(c2nc(-c3ccc(F)cc3)nc3cc(Cl)ccc23)CC1` here?
**A.** -10.4% (inactive)

**Q.** For `O=C(Nc1nccs1)c1ccc(NS(=O)(=O)c2ccc(Cl)cc2)cc1`, which “activity change, negative = inhibition” value is on record?
**A.** -9.24% (inactive)

**Q.** With `CC(C)(C)c1ccc(S(=O)(=O)N2CCN(c3nc(-c4cccs4)nc4ccccc34)CC2)cc1` as the molecule, how does the Potency read?
**A.** 1.12 µM (active)

**Q.** Which Potency does the source give for `CCN(CC)c1cc(C)c2cc(NC(=O)C3CCC(C)CC3)ccc2n1` (stereo not given) here?
**A.** 15.8 µM (active)

**Q.** With `CC(=O)Nc1ccc(NC(=O)COc2ccccc2C(=O)Nc2cccc(Cl)c2Cl)cc1` as the molecule, how does the “activity change, negative = inhibition” value read?
**A.** -15.2% (inactive)

**Q.** For `CCOC(=O)c1ccc(S(=O)(=O)N2CCN(c3nc(-c4cccs4)nc4ccccc34)CC2)cc1`, which Potency is on record?
**A.** 0.794 µM (active)

**Q.** For `COc1ccccc1OCC(=O)Nc1oc(-c2ccccc2)c(-c2ccccc2)c1C#N`, which “activity change, negative = inhibition” value is on record?
**A.** 10.6% (inactive)

**Q.** Which “activity change, negative = inhibition” value does the source give for `CCc1cc(C(=O)N/N=C/c2c(C)[nH]c3ccccc23)cs1` here?
**A.** 24.5% (inactive)

**Q.** For `O=S(=O)(c1cccc(Cl)c1)N1CCN(c2nc(-c3cccs3)nc3ccccc23)CC1`, which Potency is on record?
**A.** 1.26 µM (active)

**Q.** With `COc1cc2c(cc1NC(=O)COC(=O)[C@@H](NC(=O)c1ccccc1)C(C)C)oc1ccccc12` as the molecule, how does the “activity change, negative = inhibition” value read?
**A.** 21.1% (inactive)

**Q.** `O=S(=O)(c1ccc2ccccc2c1)N1CCN(c2nc(-c3cccs3)nc3ccccc23)CC1` was tested. Which Potency did it give?
**A.** 0.251 µM (active)

**Q.** How did the Potency turn out when `O=[N+]([O-])c1ccccc1S(=O)(=O)N1CCN(c2nc(-c3ccccc3)nc3ccccc23)CC1` was run?
**A.** 4.47 µM (active)

**Q.** Which Potency does the source give for `O=S(=O)(c1ccccc1Cl)N1CCN(c2nc(-c3cccs3)nc3ccccc23)CC1` here?
**A.** 0.794 µM (active)

**Q.** `O=C(COc1ccccc1C(=O)c1cnn(-c2ccccc2)c1)Nc1ccccc1` was tested. Which “activity change, negative = inhibition” value did it give?
**A.** -2.58% (inactive)

**Q.** Which “activity change, negative = inhibition” value does the source give for `Cc1ccc(-c2nc(N3CCN(S(=O)(=O)c4ccc(F)cc4)CC3)c3ccc(Cl)cc3n2)cc1` here?
**A.** -14.4% (inactive)

**Q.** For `COc1ccc(S(=O)(=O)N2CCN(c3nc(-c4cccs4)nc4ccccc34)CC2)cc1`, which Potency is on record?
**A.** 0.355 µM (active)

**Q.** `Cc1cc(C)n2ncc(C(=O)Nc3ccc(Cl)c(Cl)c3)c2n1` was tested. Which “activity change, negative = inhibition” value did it give?
**A.** 17.2% (inactive)
